Assay results published in PubChem BioAssay (NCI).
Values joined by “and” are separate entries in the source; they are usually repeats but may differ in a detail not shown here. Identical values can stand only once. This is part of a sample that, as a whole, favours compounds with a hit. Of some 83,000 tested, about 20% had one in any assay.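 Negative percent growth values reflect cell death: -40 means 40% of the cells present at the start died, and -100 means all died.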 Values without a mark were called inactive. Active and inactive are the calls of the source. The calls were made as follows: active = growth percent below 10; inactive = the rest.

tested on: MDA-MB-468 breast; test: NCI-60 one-dose screen, 48 h (100 = growth as untreated, 0 = no growth, -100 = all killed); conditions: 10 µM unless noted

| SMILES | growth |
| --- | --- |
| CC(=O)O[C@H]1[C@@H]2OC(=O)C(CSc3ccccc3)[C@@H]2C[C@H]2O[C@]2(C)CC/C=C(\C)CCC[C@@H]1C (stereo partly specified) | -10% (active) |
| CCCCCCCCCCCCCCCC(=O)O[C@@H]1[C@@H](O)[C@@H](O)C([C@H](NC(=O)[C@@H]2C[C@@H](CCC)CN2C)[C@H](C)Cl)O[C@@H]1SC (stereo partly specified) | 97.9% |
| Nc1nc(=O)c2ccccc2s1 | 109% |
| O=S(=O)(NCCCNc1nccc(-c2c(-c3cccc(F)c3)nc3sccn23)n1)c1cccc2ccccc12 | 59.3% |
| COc1cc(C(O)C2C(=O)OCC2C2(c3ccc4c(c3)OCO4)SCCCS2)cc(OC)c1OC (stereo unspecified) | 92.2% |
| CN(C)c1ccc(/C=C(\C#N)c2ccccc2)cc1 | 4.19% (active) and -2.35% (active) and 4.76% (active) |
| COc1ccc(-c2nc(Nc3ccc(-c4nc5ccccc5[nH]4)cc3)nc(N3CCOCC3)n2)cc1 | -1.23% (active) |
| C[C@H]1[C@H](C)CC[C@]2(C(=O)O)CC[C@]3(C)C(=CC[C@@H]4[C@@]5(C)C[C@@H](Cc6cn([C@@H]7O[C@H](CO)[C@@H](O)[C@H](O)[C@H]7O)nn6)[C@H](O)C(C)(C)[C@@H]5CC[C@]43C)[C@H]12 | 94.1% |
| N#C/C(C(=O)c1ccccc1)=C1/C(=O)Nc2ccc(Br)cc21 | 102% |
| CNC(=O)c1cc(-n2ccc3cc(NC(=O)Nc4ccc(N5CCOCC5)c(C(F)(F)F)c4)ccc32)ccn1 | 95.2% |
| CCOC(=O)N1C/C(=C/c2ccc(F)cc2)C(=O)/C(=C/c2ccc(F)cc2)C1 | -55.6% (active) |
